Measured values from PubChem BioAssay AID1508600 (Functional Genomics Laboratory (NCATS/FGL), 2020).
Screen size: about 53,000 sequences; about 3,700 (7%) were called active. The full list was thinned out, with actives kept by preference. Values without a mark were called inactive.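 Rule for the calls: active = gene knockdowns whose robust z-score for IL-1 alpha signal is at least 2 or at most -2, so actives lie on both sides; inactive = the rest.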

Experiment: Components of the Cytosolic LPS Sensing Pathway: Gene Identification via Genome-wide siRNA Screen;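 note: robust z of the log signal after scaling to non-targeting control siRNA wells of the plate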
Settings: RAW264.7 macrophages, IL-1a HTRF, actives lie on both sides, screened at 100 nM (by protocol), cells primed 5 h with Pam3CSK4 first
How it was run: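 Knockdown: 100 nM siRNA, 48h, RAW264.7. Stimulation: Pam3CSK4 5 h, then LipidA via TransIT-TKO 24 h. Output: supernatant IL-1a HTRF, negative-control-normalized, log robust z-score; viability by CellTiter-Glo.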

Sequence | z-score
GGUGAAGAGGAAGAUCCUGTT against Ctdnep1 | 0.421
GGCACUCCUGAUGUUCUCUTT against Cyb561d2 | -2.96 (active)
GGGUCUCUAAGUGCUCCGUTT against Sfxn2 | 0.433
GCCUUGUCUUCCUUCAGUGTT against Sprr2a1 | -0.172
CGUGGUGCCUUUGAAUCUGTT against 9530056K15Rik | 1.2
GCCUAACUAUGAAACUUCGTT against Ppp1r11 | 0.754
GCUAAACUCGCUCAAUCUGTT against Cd14 | 0.537
GGACCAGAGGAGAUUUCAATT against Ern2 | 1.56
GCAAAUAAUGAGGUCCAGATT against Rbms2 | -0.377
GCGGACAUGAGUUUGAAUGTT against Bnipl | -0.858
GGUACGAAGGAAAAUUUACTT against 2810407A14Rik | 2.72 (active)
UAUCACAGACAUGAAAGAATT against Lst1 | 0.105
CGUCAAUGAAUUCGACUCUTT against Pnlip | 0.348
GCAACUAUGAACAAGAAUCTT against Grm3 | -0.0322
GGUAGCUGUGAUAAAGCAUTT against Pcbd1 | -1.81
CCCUCAUGUUUCAUUUGUGTT against Glrx3 | -0.454
GCCGUUUAUUCAUUGCACUTT against Cdc123 | 1.21
CCACUGUGUGACAUUAAAGTT against Metap2 | -0.799
GGCAUUGAUCACUGACAGCTT against 9530077C05Rik | 0.827
GGAGAUCUCCUCAGCCACATT against Gemin4 | -2.14 (active)
GGAUACUCGGGAUCUAGUATT against Anxa11 | -1.44
GGUAUAGCCACAGGUACAUTT against Phxr5 | -0.368
AUGCGUCCUUCACCAACGATT against Tmem158 | -3.28 (active)

Sequence | z-score
GGACAAGGUCUUUAAUGUUTT against Fbxo3 | -0.263
GGCCAGAGGACUAUGUUAUTT against C1s2 | 1.24
GGGUUGAUUUGGUGUUUUATT against Usp46 | 0.673
GGAUAUACAAAGGAACGCATT against Wdr20rt | -0.862
GGAGAAGAUGUCAUCCAGATT against Zfp467 | -0.37
GGCAUCUUCAUCAAGGAUUTT against Sf3a1 | -1.1
GAGCUUCUAAUUCACCCUATT against Abcc6 | 0.181
GGAUUCUCACAAGUAAUUCTT against Ifi203 | 0.272
CGAAGUCUGAAACACAUGUTT against A730018C14Rik | 4.13 (active)
GGGAGAAAAUUGGCUUAGATT against Dclre1b | 0.424
GCUAUGUGGGAAGUUUCAUTT against Tmem263 | 0.924
CCAAUUACGAGACUCUCAUTT against Zfp786 | -0.00661
AGGAAUGCCCAGGUCUCAGTT against Lst1 | -1.07
CCUGUAGGGCUUUUUGAAATT against Mex3a | 0.843
GGACCAAAAUCUAGAAUACTT against Zfp629 | -0.898
GGAACAGUUCCUUGUGGUUTT against Uqcrh | 0.935
GCCUGAAAGGCCUCACAAATT against Eloa | -0.72
GGAAUAUUAUGGGUAUCGATT against Cacna1s | 0.952
GGGACUUUGGGCUAAAUAGTT against Tspan1 | -1.32
GGCUCAUCCCAAUGCUAUATT against Sdc3 | 0.304
CCAAGAUACCUUUUUUGAGTT against Paox | 0.455
GCUAAGCGGAAUGCACUCGTT against Cxcl5 | -2.23 (active)
GGAUGCUAUAAAGAAUGCCTT against Prpf39 | -1.19

Sequence | z-score
GGAAGAUCGAGAAUGUUCCTT against Ppih | 0.174
GGAGUUUGGAACUUCCAACTT against Tcf21 | 2.79 (active)
GGAGGAGAGAUGGUAAUCCTT against Olfr729 | -0.185
GGAAUGUGAGCUUAUCAUATT against Tlr1 | -0.965
GGUGAUUUGCUCAAUCCAATT against Phox2a | 0.611
UGGGAAGGUGCUCACUGAGTT against Dnph1 | -2.53 (active)
GCCAUUCUAACUCUGCCUCTT against Olfr639 | 0.232
GGAACAUUGGCAUCACGACTT against Acy1 | 0.901
GGAUGAGCAUAAAAGUCCUTT against Atf7ip | -0.536
GGCAUCCUGAGAGAACUCATT against Insyn1 | -2.27 (active)
GCACUAUGGGUGUCAUGGUTT against Mon1a | -3.1 (active)
GCCGGAACAUCCAGAAUAGTT against Cpeb2 | -0.644
GGAUGUACGGAAGCGAUUCTT against Gmpr2 | 0.404
GGAGACAAUGGACAAGAAGTT against Dnal4 | 0.272
GGUCCUUGUACAACCACCCTT against Acd | 0.516
GCAAGUCAGCUACAACUGUTT against Rnasek | 0.0313
GCCUGGUUACAGCAUUAACTT against Rimkla | -1.75
GGAGAAAAGGAAGUUGAGGTT against Bnip3l | -1.76
GGUAAUGGCUCACUUAAUATT against Malt1 | -0.427
GCUAGAAAGGACUUCGUGGTT against Pla2g4f | -2.36 (active)
GGUCUGGAAAACCAGCUUATT against D630039A03Rik | 1.04
GGAUGAUUCUGGGUUACAGTT against Pwwp3a | -2.26 (active)
